PLK1 PBD inh – PLK1 (human) polo-box domain binding inhibition. P53350. Plk1 PBD binding of FITC phosphopeptide, fluorescence polarization. Potency, µM, for inactives: max response, negative = inhibition, hits mostly inhibitors. hit rate 2.8% among 360,000; also: potency is read from the fitted curve at half-maximal effect; series mostly up to about 57 µM; nearly all actives have a fitted effect of over 65% in size
WRN helicase inh – WRN helicase (human) inhibition; Q14191; hit rate 0.46% among 360,000; WRN helicase unwinding, fluorescent forked duplex, kinetic; Potency, µM (top dose mostly 114 µM), without a hit: top-dose activity change, negative = inhibition, most hits filed as inhibitors; also: potency is read from the fitted curve at half-maximal effect; nearly all actives have a fitted effect of over 55% in size
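Kinetic red-fluorescence monitoring (525/598 nm) tracks WRN helicase activity after 100 nM fluorophore-quencher forked duplex and 2 mM ATP are added to 20 nM enzyme pretreated 15 min at room temperature with compound.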
USP1 inh – blocks the human USP1/UAF1 deubiquitinase complex; O94782; recombinant USP1/UAF1, Ub-Rhodamine cleavage fluorescence; Potency, µM (doses to about 57.1 µM), for inactives: top-dose activity change, negative = inhibition, hits mostly inhibitors; hit rate 0.23% among 390,000; AID 743255; also: potency is read from the fitted curve at half-maximal effect; nearly all actives have a fitted effect of over 60% in size
Target sequence (O94782 whole entry, looked up): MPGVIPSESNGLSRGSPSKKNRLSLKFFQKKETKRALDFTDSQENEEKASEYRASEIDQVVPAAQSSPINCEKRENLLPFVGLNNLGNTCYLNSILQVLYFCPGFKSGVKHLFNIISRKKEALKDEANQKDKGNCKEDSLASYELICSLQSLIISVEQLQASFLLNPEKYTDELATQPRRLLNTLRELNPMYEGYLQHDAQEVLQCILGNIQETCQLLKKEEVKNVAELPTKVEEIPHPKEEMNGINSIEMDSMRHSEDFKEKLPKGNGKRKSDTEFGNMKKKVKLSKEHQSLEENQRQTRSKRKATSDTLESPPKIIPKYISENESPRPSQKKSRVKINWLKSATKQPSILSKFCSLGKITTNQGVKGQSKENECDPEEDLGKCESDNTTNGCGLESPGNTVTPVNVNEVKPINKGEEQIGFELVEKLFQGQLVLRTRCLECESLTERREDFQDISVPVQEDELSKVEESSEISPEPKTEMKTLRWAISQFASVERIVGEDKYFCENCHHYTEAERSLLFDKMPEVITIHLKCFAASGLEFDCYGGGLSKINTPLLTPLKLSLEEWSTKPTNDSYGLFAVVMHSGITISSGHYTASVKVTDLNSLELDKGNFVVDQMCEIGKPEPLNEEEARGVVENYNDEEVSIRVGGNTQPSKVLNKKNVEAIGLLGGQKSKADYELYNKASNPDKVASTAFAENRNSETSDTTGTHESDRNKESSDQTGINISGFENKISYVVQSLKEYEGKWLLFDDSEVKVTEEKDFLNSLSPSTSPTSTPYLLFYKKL
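High-throughput fluorogenic screen: 1nM USP1/UAF1 complex, Ub-Rho substrate 150nM final, 50mM HEPES pH 7.8 with 0.5mM EDTA, 0.1 mg/ml BSA, 1mM TCEP and 0.01% Tween-20.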
PI5P4Ka inh – blocks human PI5P4K alpha kinase activity. P48426. PI5P4Kalpha enzyme, ADP-Glo luminescence, 60 min; stronger effect = lower value. max response, %. hit rate 1.2% among 330,000. AID 652105; active = max response of -50% or lower; inconclusive = between -30% and -50%; inactive = -30% or higher; also: value at the top dose of about 77 µM
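Human PI5P4Kalpha with substrate in 0.038 M HEPES pH 7.4, 0.28 mM EGTA, 0.1% CHAPS, 5% DMSO; reaction started with 5 microM ATP (final), 60 min at room temperature. ADP formed read by ADP-Glo luminescence.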
USP2a inh – USP2a (human) protease inhibition | O75604 | USP2 core, Ub-CHOP2 coupled fluorogenic reporter, 485/531 | Potency, µM (highest dose often 38.3 µM), without a hit: top-dose activity change, negative = inhibition, actives largely listed as inhibitors | hit rate 0.01% among 330,000 | AID 463254;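 also: potency is read from the fitted curve at half-maximal effect; plate controls were DMSO wells for no effect and full inhibition by NEM control for full effect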
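USP2 core (10nM final) preincubated 30min RT with compound in 20mM Tris-HCl pH 8.0, 2mM CaCl2, 2mM beta-mercaptoethanol, 0.05% CHAPS; 25nM Ub-CHOP2 plus 25nM reporter substrate added, fluorescence (Ex485/Em531) read after 60min.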
ADP-Glo counter – ADP-Glo luciferase interference, PI5P4K counter-screen. ADP-Glo detection counter-screen, luciferase luminescence, no enzyme. 1,100 tested, under 10 active. Potency, µM (highest dose often 76.9 µM), inactives show at the highest dose activity change, negative = inhibition, usual class: inhibitors. shares compounds with PI5P4Ka inh
* hit, by the source's call; ? = inconclusive; . = not tested or not shown; ! = not active in a repeat; [ ] = remark or other dose. Most compounds without a hit are left out; they make up all but 3.3% or so of the library. Unless noted, calls follow the shape of the dose curve; as a rule, active = well fitted curve in the direction sought with a large enough effect; inconclusive = small, poorly fitted or top-dose-only effect, or another doubt; inactive = no such curve, though single readings can be large; an effect the other way counts as inactive or inconclusive. Unless noted, % is scaled to controls: 0 for no effect and ±100 for the full control effect.

SMILES	PLK1 PBD inh	WRN helicase inh	USP1 inh	PI5P4Ka inh	USP2a inh	ADP-Glo counter
COc1cc(C(=O)N2c3ccccc3CCC2C)cc(OC)c1OC (stereo unspecified)	0%	4%	-17%	-1	0%	.
CC(C)C(=O)Nc1nnc(CCc2ccccc2)s1	-14%	1%	-5%	-51*	7%	-3%
CCCN(C(=O)c1cc(-c2ccco2)nc2ccccc12)c1c(N)n(Cc2ccccc2)c(=O)[nH]c1=O	-29%	?	0%	-59*	3%	-4%
COCCCNC(=O)c1ccc(Cn2c(=O)c3ccccc3n(CC(N)=O)c2=O)cc1	.	.	-3%	.	.	.
O=C1NC(c2cc(Cl)cc([N+](=O)[O-])c2O)Nc2ccccc21 (stereo unspecified)	?	3%	-21%	-79*	2%	6%
NC(=O)c1ccsc1NC(=O)c1ccc([N+](=O)[O-])o1	-26%	-9%[11.6 µM]	-21%	-52*	-2%	-15%
CN(c1ccccc1C(=O)O)S(=O)(=O)c1ccc2c3c(cccc13)C(=O)N2	-13%	?	-13%	-56*	-3%	-3%
Cc1noc(/C=C/c2cccnc2)c1[N+](=O)[O-]	-3%	-12%	-26%	5	3%	.
CCOc1ccc(N(CC)S(=O)(=O)N2CCCC(C(=O)NCc3ccccc3OCC)C2)cc1 (stereo unspecified)	.	.	-18%	.	.	.
COc1ccc(C2=NCCn3nc4cc(OC)ccc4c32)cc1	-16%	-3%	-13%	-82*	2%	4%
COc1ccc2ccccc2c1C1CC(=O)N2CN(C3CCCCC3)CSC2=C1C#N (stereo unspecified)	13µM*	-2%	?	-56*	-1%	-5%
COc1ccc(-c2ccc(CCC(=O)O)n2CC(=O)Nc2cccc(Cl)c2C)cc1	.	.	-20%	.	.	.
CCc1ccc(CNC(=O)Cc2ccc(NC(=O)C3=C(C)OCCS3)cc2)cc1	-20%	-7%[11.6 µM]	-8%	-63*	1%	5%
O=C(CSc1nc(-c2ccccc2)cc(=O)[nH]1)N1CCc2ccccc21	3µM*	-28%	-1%	-50*	1%	-5%
CCCC(=O)Nc1nnc(SCc2cc(=O)c3cc(C)ccc3[nH]2)s1	.	.	9%	.	.	.
CCN(CC)c1ccc(/C=N/NS(=O)(=O)c2cccc([N+](=O)[O-])c2)cc1	?	-6%	-11%	-10	0%	.
COCc1cc(N2CCCCC2)nc(-c2ccccc2)n1	27µM*	?	-9%	-74*	-5%	-4%
Cc1n[nH]c(C)c1CCC(=O)N/N=C/c1c(C)[nH]c2ccccc12	2%	-1%	-26%	?	-1%	.
O=C(COc1ccc2ccccc2c1)Nc1cccc(C(=O)Nc2ccccc2C(=O)O)c1	24µM*	?	-26%	-74*	-2%	1%
COc1cccc(CNC(=O)Cc2ccc(NC(=O)C3=C(C)OCCS3)cc2)c1	?	-16%	-28%	-53*	2%	-2%
O=C(CN1CCCCC1)Nc1nnc(-c2ccc([N+](=O)[O-])cc2)s1	-23%	-15%[57.1 µM]	-23%	-70*	0%	1%
O=C(NC1CC1)C1=C[C@@H](c2c[nH]c3ccccc23)C[C@@H](OCc2ccc(CO)cc2)O1	-22%	-2%	?	-51*	-3%	-7%
NC(=S)c1cc2ccc(O)cc2oc1=O	?	?	-9%	-72*	1%	-7%
Cc1cccc(NC(=O)CCNS(=O)(=O)c2ccc3c(c2)CCCC(=O)N3)c1C	.	.	-27%	.	.	.
COc1ccc(S(=O)(=O)c2cn(C)c3ccc(C)cc3c2=O)cc1	.	.	-14%	.	.	.
SMILES	PLK1 PBD inh	WRN helicase inh	USP1 inh	PI5P4Ka inh	USP2a inh	ADP-Glo counter
COc1cccc(N2CCN(CC(=O)NC(=O)NCc3ccco3)CC2)c1	-23%	-31%	-15%	-71*	3%	1%
CCC(c1nnnn1CCOC)N1CCN(c2nc3ccccc3s2)CC1 (stereo unspecified)	-3%	7%	-12%	-2	-2%	.
O=C(c1ccc(OCCN2CCCCC2)cc1)c1c(-c2ccc(O)cc2)sc2cc(O)ccc12	-7%	6%	?	-51*!	4%	-5%
COc1cccc(C(=O)CC2(O)C(=O)Nc3ccc(Cl)cc32)c1 (stereo unspecified)	.	.	5%	.	.	.
O=C(CCCN1C(=O)/C(=C/c2cccs2)SC1=S)Nc1cccc(C(=O)O)c1	-16%	-9%	-16%	-24	4%	.
Cc1cc(C(=O)CSc2nnnn2-c2ccccc2)c(C)n1CCc1ccccc1	3%	-5%	-4%	0	2%	.
C#CC(=O)N(c1cc(OC)ccc1OC)C(C(=O)NC1CCCC1)c1cccs1 (stereo unspecified)	?	-6%	-7%	-8	-1%	.
COc1ccc(C(=O)N2CCC2(C)C(=O)O)cc1F (stereo unspecified)	-9%	2%	.	?	.	2%
O=C(O)c1ccc(-c2nnn(Cc3cccc(C(F)(F)F)c3)n2)cc1	-5%	-5%	-10%	-52*	-1%	-3%
Nc1nc(Sc2ccc(C(F)(F)F)cc2[N+](=O)[O-])n[nH]1	-6%	-22%	2%	0	-1%	.
Clc1ccc(-c2nnc(-c3ccco3)nc2N2CCCCC2)cc1	?	?	-24%	-67*	-1%	-5%
Cc1nn(C(C)C(=O)NCCCN2CCCCC2C)c(=O)c2c1sc1ccccc12 (stereo unspecified)	-1%	-5%	-22%	1	-1%	.
O=C(/C=C/c1ccco1)Nc1nc(-c2ccccc2)cs1	-8%	-22%	-11%	-5	-1%	.
COc1cc(/C=N/NC(=O)C2=NNC(=O)C2C)ccc1O (stereo unspecified)	2%	-11%	-18%	1	2%	.
COc1ccccc1CNC(=O)CSc1nc(=O)[nH]c2c1CCCC2	.	.	-29%	.	.	.
CCc1oc(C(=O)O)cc1CN(CC)CC	-8%	-8%	-8%	.	.	.
Cc1ccc(-c2nc(CCN3C(=O)c4ccccc4C3=O)cs2)cc1	-8%	-3%	-15%	.	1%	.
Cc1nc(N)sc1-c1csc(Nc2cccc(C(=O)O)c2)n1	-17%	-13%[11.6 µM]	-31%	-52*	2%	-8%
COc1cc(OC)c(C#N)c(S(=O)(=O)Cc2ccccc2)c1	-17%	-4%	-13%	-15	0%	.
CCOc1ccc(C(=O)c2cc3ccc(O)cc3oc2=O)cc1	0%	-2%	-20%	-67*	2%	0%
CN(Cc1cn(-c2ccccc2)nc1-c1cc2ccccc2o1)C(=O)CCC(=O)O	4.2µM*	-24%	-16%	-59*	-1%	0%
CCN(CC(=O)Nc1ccc(NC(C)=O)cc1)C(=O)c1cc2c(s1)CCCC2	1%	-6%	-25%	-50*	-1%	-6%
CCCCn1c(N)c(N(CCOC)C(=O)c2cc(-c3ccco3)nc3ccccc23)c(=O)[nH]c1=O	-26%	?	-2%	-71*	1%	-2%
O=C(COC(=O)CCC(=O)c1ccc(Cl)cc1)NCc1ccco1	-16%	?	-2%	-52*	-6%	0%
Cc1c(CCNC(=O)C(C)(C)C)sc2nc(-c3ccc(F)cc3)nn12	.	.	-18%	.	.	.
CC1=C(c2ccc(C(C)C)cc2)S(=O)(=O)NC1=NCCCN1CCN(c2ccccc2F)CC1	.	.	15%	.	.	.
